Laboratory results reported in PubChem BioAssay AID1508600 (Functional Genomics Laboratory (NCATS/FGL), 2020).
The whole screen tested about 53,000 sequences, of which about 3,700 (7%) were called active.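 Rule for the calls: active = gene knockdowns whose robust z-score for IL-1 alpha signal is at least 2 or at most -2, so actives lie on both sides; inactive = the rest.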 Only a selection was taken, and actives are over-represented in it overall.

test: Components of the Cytosolic LPS Sensing Pathway: Gene Identification via Genome-wide siRNA Screen; details: RAW264.7 macrophages, IL-1a HTRF, actives lie on both sides, screened at 100 nM (by protocol), cells primed 5 h with Pam3CSK4 first;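 note: robust z of the log signal after scaling to non-targeting control siRNA wells of the plate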
Outline: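 Read-out: IL-1a HTRF on supernatant, divided by plate negative-control median ×100, log-transformed and converted to robust z-score. Cells were RAW264.7 given 100 nM siRNA, Pam3CSK4-primed 5 hours, then LipidA-transfected 24 hour.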

z-score, inactive:
GGUCCUAAAGCCUUUUCUATT against Mrpl10 0.199, GGAGUACAUGGUACACGUUTT against Fut8 1.52, GGGAGAAGUGCUGUGGAUUTT against Fras1 0.401, GGUGCUGAUGGGAGAUAGUTT against 1700010H22Rik -0.851, CCAAUGUUGGCAUUAUGUUTT against Fah -0.354, GGAUAAUUUAAACAUGGGATT against Cd276 -1.08, GGAAACCAGACUUUCCCUATT against Vmn1r43 -0.18, CCCUUGGUUAUGGAGAAAGTT against Mcoln2 -0.0392, CGAGAAUACAUUGAGGAGUTT against Hook2 0.926, GGUCCAGAUCCACCAGAUUTT against Banp 1.11, CCAUGUUCCAGUUAAUGACTT against Ptch1 -0.419, CCCAGUAUCAGACUAUCAUTT against Inpp4a -0.178, GCUGCAUUCGGUUACCACUTT against Olfml2b 0.677, CCGAUGAUCAGAGAAACAGTT against Prkar2b -1.25, GCAUUUAAGGACCUUGUAATT against Olfr813 -1.5, GCAAGUCGAGGUAGAUUGCTT against Rap1a 0.515, GGUUCCAUAACCUGUGUCATT against Fbxo28 0.272, CCAUGUGCUGUGCACUACGTT against Chst14 0.358, GGGAAUGACAGAAAUAUAATT against Golm1 0.923, CCUACAGAGGUGCCAUUGUTT against Naa60 -0.244, CCAAGUCCCUUUGUGGUGUTT against Twnk -0.749, GGCACACACUCCCUGACAATT against Cst3 -0.863, GGAAUUUAAGGAAGCUGCUTT against Homer1 -0.698, GGACAGUUCUUACUUUACATT against Drd2 1.18, CGAAUUCAUACCAAGAAAGTT against Myo3a 0.477, ACUUCACCAUGGUACCCGGTT against Tspo 1.06, GGUCUGCUAUGAAAUUAUGTT against Tmem14c -0.537, GGUCAUCUUACAGUUUAAATT against Smap2 0.593, GGUCGACUUAAGAUAAUAATT against Itgb6 -0.294, GCCUUAAUACUCACCAGGGTT against Zscan2 0.702, GGAAACAGGAAACAAUCUATT against Ccdc69 0.609, GGUGCAGUUUAAGAGAGAATT against Tmcc3 -0.224, GGAAAUCUCAGAAAUCAAATT against Pmf1 -1.15, GCUACGUGUACCUGGAGUGTT against Cpeb1 -0.502, GGACUUCACUUUUCUAUGATT against Tmem64 1.47, GGAAGCCACGGUCAUGUGUTT against Trim9 0.746, GCAAGAAGGUUAUUCUAUATT against Atxn3 0.399, GGUUGUGAAACGAUGCCCUTT against Trp63 -0.512, GCUCCAUGAAACCCACUCUTT against Zmiz1 -0.656, GGAACCAACAGAGAAAACUTT against Hr 0.317, CCCGUCACCACUUAACAUGTT against Rasal2 0.699, GGACUUUUCUUUUGGAAGGTT against Nbl1 -0.08, GCCGAUGAUGAGAAACGACTT against Cd2 -0.279, GGAGUCUUGUAAUGAGCUUTT against Zfp54 0.898, GGUCAUGGUUAUUUUGUUATT against Plekhg2 0.929, GCUAACUUGCUCAUGCAAATT against Txlnb -0.00758, GGACUUGAAGAUGUACCAGTT against Il12a 0.427, GGCCUUAGUUUAUACAUGUTT against Dusp18 0.628, GCAUUCAUACAUGUAACAGTT against Wdr70 0.336, GGAGUCUGAAGAUGACAUGTT against Rplp1 -0.775, GGUUGAACUCAAAGUAAAGTT against Preb -1.18, GGACCCUUUCUUUGAUAUGTT against Rpe 1.01, GGUGUUCAGGAGAUGAUGCTT against Cdt1 0.0123, GUCACUAUUAAGACACUUATT against Nudcd3 0.157, CCCACUGCCAAGUACAAUGTT against Dmwd 1.44, GCCAGUGAGUUUAUCAGCCTT against B4galnt3 0.706, GGACUUUAAUCACAGACAATT against Fem1b -1.73, GGGAUCAGAACAAGUAUAATT against Klc1 0.257, GUGCUAUUCAUGCACAGCATT against Psca 0.0658, GGACAUCAAAGAAAAGUCATT against Gpr171 0.955, GGUGCAAGUUCCCAUUAUATT against Tpsab1 -0.405, GCCCGAAAAAGAGAACUGATT against Wbp11 0.056, GGAUAUCAUCGUGUUUAUUTT against Vps45 0.612, CCCUAGAAUUAUAUCCUGUTT against Col4a1 -0.494, UCACCCUGUUCGUAAUCAUTT against Olfr467 -0.17, GGGUUAUGGUAGAUUAUCUTT against Tor4a -0.376, GGAUUAGGUCAUUAUUAGGTT against Kcne3 -0.202, GGAGUAUGCUGUCAAAAUCTT against Mknk1 0.259, GCUGAUUAGCCAUGUAAUUTT against Cebpg -0.481, GCAGCAUGCCUGAAUAUUUTT against Prcp 0.172, GGUCCACAGAUUCUUCUAATT against Zfa-ps -0.761, GGUCACCCUGUUUAGGCCUTT against Fgd3 0.571, GGAGGACUUAGAGAGUAUGTT against Ctdp1 -0.595, CCUGUAGGAGUGACUUCCUTT against Crbn 0.223, GGAGUGACAAAAGAAAUAATT against Nudt12 0.489, GGUUCUAGGCAGUUUGAUATT against Tlnrd1 1.64, GCUUAACUAGUAUCCUAUGTT against Tas2r135 -0.228, CGAGGACUCAAUAGUAGCCTT against Proser3 -0.678, GGCCAUUAACCAGUCUAUCTT against Cdhr5 0.977, GGCACUGCACUUUAACAUATT against Serpinb7 -0.402, GCGGAUUAACCUCUGUGGCTT against Igfl3 0.244, GGUAUCUUGAGAAGCCAAUTT against Stat3 -0.536, GGCACAUUAGUAGAACACATT against Sorcs2 -0.243, GGAAUUCAUCUGUGGUCUCTT against Trim50 -0.559, GCAUCGCAUAUUGGAAUGCTT against Lim2 0.366, GGGCUUUAGCCUGAGCGAUTT against Gpc1 -0.916

z-score, active:
GGAGCGUACCAUGAUCGAUTT against Parvb -2.17, GGAGAAGAAGAACAGGACATT against Rnf186 2.35, GGGCCUGUAAUGGUGUACATT against B230317F23Rik 2.56, GGUGGGAAGAGGAAUACACTT against Iffo1 4.73, GCCUAAACUACCCUUAUAGTT against Ocln 3.4, GGAAUAUUCACAGUCCGAGTT against Zfand3 -2.18, GGCCACUUCGUGUUCUUUUTT against Hoxa10 2.08, CCGGAGCACCAUUAAGGUUTT against Nudt11 4.75, GGAAACAGCACAACAAACGTT against Adam26a 2.93, GGCUUUGGCGAUAAGACAUTT against Glud1 2.29, GGAAGUUAGUUUCGUUUUATT against Rprd1b 2.03, GAACUACCUGGACUUCCACTT against Cox6b1 2.5, GCUUGGCCGUGAUUGUUGCTT against Fndc10 2.35, CCUGAUCUCAGCCUAUACUTT against Rapgef6 -2.26, CCUAUGCAUCCCUGACUACTT against Tmem126b 5.07, GUAUGUUGACAUUUGCCUGTT against Olfr113 -2.05, GGGCCAAAUUUGAAUCCCUTT against Rcan1 -2.09, CCAGAAGAGUACUGUUUUATT against Tpm4 2.17, CGAUUUUCACCAAUUGUGGTT against Diaph2 -2.03, GGUGUUGCUUAUCAUCGGCTT against Mrgprh -2.03, GGAGAAUAUUCUCUGUGGATT against Rab11fip5 -2.71, GGAUUAGAGAAAUAGGGCUTT against Apol10a -2.09
